Laboratory results taken from PubChem BioAssay (NCI).
The panel holds about 83,000 compounds, 20% with a hit somewhere; the sample as a whole holds those more often.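 Negative percent growth values reflect cell death: -40 means 40% of the cells present at the start died, and -100 means all died.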 The source made the active and inactive calls. How the source made its calls: active means growth percent below 10; inactive means the rest.

test system: HL-60(TB) leukemia; test: NCI-60 one-dose screen, 48 h (100 = growth as untreated, 0 = no growth, -100 = all killed); details: 10 µM unless noted

Structure (SMILES) | growth
Nc1nc(I)c2ncn(C3OC(CO)C(O)C3O)c2n1 (stereo unspecified) | 99.4% (inactive)
CC(=O)N1N=C(c2ccc(-n3ccc(C(F)(F)F)n3)c(F)c2)CC1c1ccc[nH]1 (stereo unspecified) | 98.8% (inactive)
CN(C)CCOC(=O)Nc1ccccc1Cl | 112% (inactive)
O=C(c1ccccc1O)N1CCCC1 | 91.8% (inactive)
C=C1c2nc3ccccc3n2C=C(c2cccc(Cl)c2)N1Cc1ccc(OC)cc1 | -25% (active)
CCOC(=O)c1ccc2c(c1)[n+](=O)c(C(=O)C1CCCS1)c(C(F)(F)F)n2[O-] (stereo unspecified) | -69% (active)
COc1ccc(/C=C(\C#N)n2nnc3cc(Cl)ccc32)cc1 | -6.14% (active)
Cc1ccc(CNc2ccc3nc(CCC(C)C)[nH]c3c2)cc1 | 93.7% (inactive)
COc1nc2c(c(=O)n1C)CN(c1ccccc1)C(=O)C(C)N2 (stereo unspecified) | 94% (inactive)
COc1cc2oc(-c3cccc(C(=O)Nc4ccc5c(c4)OCO5)c3)cc(=O)c2c(O)c1OC | 94.3% (inactive)
Clc1ccc(C2=NN=C3C(Cc4ccccc4)=Nc4ccccc4N3C2)cc1 | 25.2% (inactive)
Cc1cc2c(c(C)c1Cl)C(=O)/C(=C/c1cccc([N+](=O)[O-])c1)O2 | 98.8% (inactive)
CCN(CC)c1ccc(N2C(=O)/C(=C/c3cccs3)SC2=S)cc1 | 92.6% (inactive)
Nc1ccc(Sc2ccc([N+](=O)[O-])c3nonc23)cc1 | 42.8% (inactive)
CCOC(=O)c1cnc2ccc(Br)cc2c1Nc1cccc(S(N)(=O)=O)c1 | 99.5% (inactive)
CCOC(=O)CN1CCC(C(=O)OCC)CC1 | 116% (inactive)
